INS-1E GSIS act: GLuc luminescence reporter in INS-1E cells, primary screen for activators of glucose-dependent secretion of insulin; activation, % at 16.6 µM; INS-1E GLuc reporter insulin secretion, 2-3 h; hit rate 0.61% among 370,000;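 active = lowest replicate activation of at least 40%, so every replicate reaches that level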;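 note: 0% = median of neutral control wells and 100% = median of IBMX positive control wells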
MLL AF4-AF9 inh: inhibitors of AF4 peptide binding to AF9, primary screen, biochemical, AlphaScreen, biotin-AF4 peptide, FLAG-AF9, single point; Protein AF-9 (Homo sapiens), P42568; inhibition, % at 10 µM; hit rate 0.47% among 350,000; AID 651704, 2012;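 active = every replicate reaching a set inhibition limit, whatever the replicate mean, cut at about 25% in these data; inconclusive = mean inhibition reaches that limit but some replicates miss it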;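 note: 0% = plate neutral control median and 100% = total signal loss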
PGC1a acetyl inh: inhibitors of PGC1a acetylation signal, primary screen, cell-based, U2OS, AlphaScreen, inhibitor mode. AID 651687, 2012. AlphaScreen anti-acetyl-lysine; with virally co-expressed GCN5 acetyltransferase. hit rate 0.17% among 350,000. inhibition, % at 15.6 µM;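 active = every replicate shows inhibition of at least 40%; inconclusive = mean inhibition at least 40% but some replicate below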;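 note: 0% = neutral control wells and 100% = positive control wells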
HIV Env fusion: inhibitors of HIV-1 Env-driven cell-cell fusion, primary screen, HeLa-JRFL effector, CEM21 target cells, luciferase | inhibition, % at 12.3 µM | hit rate 1.1% among 360,000 | AID 651610, 2012;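 active = mean replicate inhibition score of at least 50 and every replicate individually at or above 50; inconclusive = only one of the two criteria met; inactive = mean below 50 and not all replicates reaching 50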;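 note: 0% = plate neutral controls and 100% = maraviroc near 300 nM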
NSD2 inh: NSD2 histone methyltransferase inhibitors, primary screen, biochemical, AlphaScreen, single concentration, set 2; Histone-lysine N-methyltransferase NSD2 (Homo sapiens), O96028; NSD2 peptide methylation, 120 min; inhibition, % at 12.5 µM; hit rate 0.54% among 310,000; AID 743445, 2014; in the data active = inhibition above about 50%
Target sequence (O96028 whole entry, looked up): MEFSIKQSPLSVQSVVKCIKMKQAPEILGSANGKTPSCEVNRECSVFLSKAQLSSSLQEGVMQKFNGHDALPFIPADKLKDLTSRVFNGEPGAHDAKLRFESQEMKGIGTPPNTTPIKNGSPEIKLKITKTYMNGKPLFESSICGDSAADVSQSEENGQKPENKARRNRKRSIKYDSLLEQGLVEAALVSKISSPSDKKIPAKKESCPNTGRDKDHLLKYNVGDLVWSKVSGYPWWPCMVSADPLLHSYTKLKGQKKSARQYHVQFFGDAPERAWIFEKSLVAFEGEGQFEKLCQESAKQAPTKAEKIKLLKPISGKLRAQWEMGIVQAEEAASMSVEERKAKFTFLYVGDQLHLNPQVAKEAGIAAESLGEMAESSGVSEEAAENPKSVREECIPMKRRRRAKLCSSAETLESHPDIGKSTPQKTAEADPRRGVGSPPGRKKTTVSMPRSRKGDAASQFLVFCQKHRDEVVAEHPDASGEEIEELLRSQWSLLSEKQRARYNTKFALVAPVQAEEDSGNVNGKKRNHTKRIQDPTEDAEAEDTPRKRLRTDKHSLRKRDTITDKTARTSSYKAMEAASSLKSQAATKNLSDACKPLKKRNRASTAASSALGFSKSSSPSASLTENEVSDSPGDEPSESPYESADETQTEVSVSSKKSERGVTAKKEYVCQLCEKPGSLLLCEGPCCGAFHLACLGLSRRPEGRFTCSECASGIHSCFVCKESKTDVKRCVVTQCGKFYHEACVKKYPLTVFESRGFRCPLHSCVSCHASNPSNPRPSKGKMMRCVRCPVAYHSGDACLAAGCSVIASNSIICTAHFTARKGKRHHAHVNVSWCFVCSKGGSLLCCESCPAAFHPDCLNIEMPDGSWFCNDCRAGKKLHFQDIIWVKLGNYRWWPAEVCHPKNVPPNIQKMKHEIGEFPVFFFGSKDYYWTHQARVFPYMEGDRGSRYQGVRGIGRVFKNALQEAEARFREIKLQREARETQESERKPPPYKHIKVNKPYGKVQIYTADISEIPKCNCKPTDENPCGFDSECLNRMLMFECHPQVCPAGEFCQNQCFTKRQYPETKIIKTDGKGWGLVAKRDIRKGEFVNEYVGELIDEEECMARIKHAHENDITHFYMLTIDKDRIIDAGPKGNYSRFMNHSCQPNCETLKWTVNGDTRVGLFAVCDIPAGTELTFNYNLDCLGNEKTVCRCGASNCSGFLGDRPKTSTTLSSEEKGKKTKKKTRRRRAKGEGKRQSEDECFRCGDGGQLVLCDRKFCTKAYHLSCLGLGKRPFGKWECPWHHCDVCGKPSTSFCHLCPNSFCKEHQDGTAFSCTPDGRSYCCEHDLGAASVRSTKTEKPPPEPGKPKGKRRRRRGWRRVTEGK
* = called active by the depositor; ? = inconclusive; / = no result shown; [ ] = remark or other dose. Compounds with a hit are over-represented: about 2.1% of the library has one in this group of screens.

SMILES	INS-1E GSIS act	MLL AF4-AF9 inh	PGC1a acetyl inh	HIV Env fusion	NSD2 inh
Cc1cc2c(=O)n(Cc3ccco3)c(SCC(=O)c3ccc(Cl)s3)nc2s1	-23	/	7	76*	2
Cc1cc(OCC(=O)NNC(=O)c2cnccn2)cc(C)c1Cl	-4	3	85*	22	-1
CN(C)CCCN(C(=O)CCOc1ccccc1)c1nc2ccc(F)cc2s1	45*	5	50*	10	-4
CCCCCC(O)(c1ccc(OCC)cc1)C(CN1CCOCC1)c1ccccc1 (stereo not given)	-32	-28	-13	59*	-3
O=C(COC(=O)c1ccc[nH]c1=O)Nc1ccc(N2CCCCC2)cc1	5	2	5	62*	-4
O=C(C[C@@H]1CC[C@H]2[C@@H](COC[C@H](O)CN2S(=O)(=O)c2ccc(F)cc2)O1)NCC1CCCCC1	-9	36*	-9	12[16.7 µM]	/
C=CCn1c(SCc2csc(-c3ccc(Cl)cc3)n2)nnc1-c1ccccc1OC	-50	2	/	56*	-2
CCSc1nc2sc3c(c2c(=O)[nH]1)CCCC3	-4	/	/	-32	-1
Cc1cc(N2CCN(c3nc4ccccc4s3)CC2)n2ncnc2n1	/	/	-19	87*	-4
CCOc1ccc(/C=C2\SC(=S)N(NS(=O)(=O)c3ccc(C)cc3)C2=O)cc1OC	42*	6	14	-4	16
CSc1nc(C)c(C(=O)Nc2ccccc2)c(-c2ccco2)c1C#N	-2	-1	-9	11	/
C[C@@H]1CN([C@@H](C)CO)S(=O)(=O)c2ccc(-c3cccc(F)c3)cc2O[C@H]1CN(C)S(=O)(=O)c1ccccc1	-26	0	-19	51[16.7 µM]	/
C[C@H](CO)N1C[C@H](C)[C@H](CN(C)C(=O)[C@H](C)c2ccccc2)OCc2ccccc2-c2ccccc2C1=O	4	/	4	8[16.7 µM]	/
C[C@H]1CN([C@@H](C)CO)C(=O)c2cc(NS(=O)(=O)c3ccc(Cl)cc3)ccc2O[C@@H]1CN(C)Cc1ccc(Oc2ccccc2)cc1	-6	3	-5	/	/
Cc1nnc(NC(=O)CN2CCN(Cc3ccccc3Cl)CC2)s1	4	6	1	-323	3
C=CCOc1ccc(/C=C/C(=O)OCC(=O)NC2CCCCCCC2)cc1	6	0	/	60*	-3
CN(Cc1ccccc1C#N)S(=O)(=O)c1cccs1	-1	-2	-9	13	-1
Cc1ccc(Cn2ncc3c(N4CCN(c5ccc(C)cc5)CC4)ncnc32)cc1	/	/	5	91*	1
O=C(NC(=S)Nc1ccc(NC(=O)c2cccs2)cc1)c1cc2ccccc2o1	74*	/	/	4	1
CCCCn1c(N)c(N(CC(C)C)C(=O)c2cccc(S(=O)(=O)N(C)c3ccccc3)c2)c(=O)[nH]c1=O	-27	?	/	7	0
COc1ccc(CCNC(=S)NCCc2ccc(OC)c(OC)c2)cc1OC	7	1	5	5	1
Cc1ccc(/C=C2\SC(=O)N(CCC(=O)N3CCN(C)CC3)C2=O)cc1	50*	3	/	-16	-1
CCCCn1c(N)c(N(CC(C)C)C(=O)c2ccc(S(=O)(=O)N(CC)c3ccccc3)cc2)c(=O)[nH]c1=O	6	-1	-3	102*	0
C[C@H](CO)N1C[C@H](C)[C@@H](CN(C)Cc2ccc(C(F)(F)F)cc2)OCCCC[C@H](C)Oc2ccc(NS(=O)(=O)c3ccc(Cl)cc3)cc2C1=O	-18	-1	-13	55*[16.7 µM]	/
COc1cccc2c1C(=O)c1c(O)c3c(c(O)c1C2=O)C[C@@](O)(C(=O)CO)C[C@@H]3OC1CC(N)C(O)C(C)O1 (stereo not given in full)	/	8	-7	-201	9
COc1ccc(N2CCN(C(=O)CC34CC5CC(CC(C5)C3)C4)CC2)c([N+](=O)[O-])c1	-26	/	/	?	6
COc1cc2nc(Nc3ccc(C)c(Cl)c3)nc(N)c2cc1OC	1	33*	/	5	-1
O=C(Cn1c(C(F)(F)F)nc2ccccc21)c1ccc(Cl)cc1	/	/	-2	64*	-13

Screens as filed in PubChem.
